High-throughput results deposited in PubChem by National Center for Advancing Translational Sciences (NCATS).
Shown are actives, neighbours in structure and some others; about 3.4% of the full set was active somewhere.
AmpC no deterg: inhibitors of E. coli AmpC beta-lactamase without detergent; AmpC nitrocefin hydrolysis, absorbance 480 nm, 0.0001% Triton; Potency, µM (top dose mostly 57.1 µM), inactives show at the highest dose activity change, negative = inhibition, actives largely listed as inhibitors; 330,000 compounds, 0.52% hits; AID 485341;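 further: plate controls were no compound for no effect and no enzyme for full effect; nearly all actives have a fitted effect of over 20% in size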
Target sequence (P00811 whole entry, looked up): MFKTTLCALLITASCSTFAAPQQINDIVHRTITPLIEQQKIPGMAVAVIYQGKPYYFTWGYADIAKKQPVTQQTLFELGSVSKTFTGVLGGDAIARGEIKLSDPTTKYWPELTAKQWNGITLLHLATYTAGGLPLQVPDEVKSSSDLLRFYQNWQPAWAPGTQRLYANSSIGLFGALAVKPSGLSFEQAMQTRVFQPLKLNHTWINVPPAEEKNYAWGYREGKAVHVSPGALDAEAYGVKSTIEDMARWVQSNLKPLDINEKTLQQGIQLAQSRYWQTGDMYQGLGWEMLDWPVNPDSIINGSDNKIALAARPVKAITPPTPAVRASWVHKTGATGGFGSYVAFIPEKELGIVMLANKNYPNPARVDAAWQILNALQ
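20 mM phosphate pH 7.0 + 0.01% (detergent screen) or 0.0001% Triton X-100; 5.3 nM AmpC reagent; cpd preinc 15 min RT; nitrocefin (800 uM stock) to start; A480 q20 s × 4 min; Activity was normalised to no-enzyme and no-compound control wells.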
Sm TGR inh: blocks Schistosoma mansoni thioredoxin glutathione reductase. Q962Y6. purified TGR, DTNB reduction, TNB absorbance 405 nm. Potency, µM (top dose mostly 114 µM), for the others: top-dose activity change, negative = inhibition, usual class: inhibitors. 360,000 compounds, 3% hits. AID 485364; further: nearly all actives have a fitted effect of over 60% in size
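TGR 20 nM + NADPH 100 uM (dispensed conc.), cpd preinc 15 min RT; start with NADPH (500 uM addition) then DTNB (15 mM addition). Kinetic TNB absorbance, 405 nm filter. Four-parameter Hill fit across titration.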
AmpC inh detg: blocks E. coli AmpC beta-lactamase in detergent assay; P00811; AmpC hydrolysis of nitrocefin, absorbance 480 nm, 0.01% Triton; Potency, µM (highest dose often 114 µM), for the others: top-dose activity change, negative = inhibition, actives largely listed as inhibitors; 370,000 compounds, 0.041% hits; AID 485294;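 further: 0% = no-compound wells and -100% = no-enzyme wells; nearly all actives have a fitted effect of over 25% in size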
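AmpC (5.3 nM in the dispensed reagent) in 20 mM phosphate pH 7.0 with 0.01% (detergent screen) or 0.0001% Triton X-100 was preincubated with compounds for 15 min at room temperature. Nitrocefin was then added from an 800 uM solution, and hydrolysis was followed at 480 nm.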
RE007 growth inh: less growth of the S. pombe RE007 Vpr strain; S. pombe RE007 Vpr strain, BacTiter-Glo ATP luminescence, 24 h; AID 651644; 360,000 compounds, 0.21% hits; Potency, µM (series often up to 92.2 µM), for the others: at the highest dose activity change, negative = less growth, actives largely listed as inhibitors; active means well fitted falling curve with a large enough effect; inconclusive means small, poorly fitted or top-dose-only effect; inactive means no such curve, though single readings can be large or run the other way; further: nearly all actives have a fitted effect of over 50% in size
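Fission yeast strain RE007, carrying one chromosomally integrated HIV-1 vpr copy, was seeded at OD 0.01 in PMG+AL medium with 23 nL pinned compound. After 24 h at 30 °C and 99% humidity, viability was read by BacTiter-Glo luminescence.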
FBPA Giardia inh: blocks Giardia fructose-bisphosphate aldolase activity | A8B2U2 | purified Giardia FBPA | Potency, µM (series often up to 59.6 µM), inactives show at the highest dose activity, negative = inhibition, most hits filed as inhibitors | 290,000 compounds, 0.71% hits; further: nearly all actives have a fitted effect of over 55% in size
Target sequence (A8B2U2 whole entry, looked up): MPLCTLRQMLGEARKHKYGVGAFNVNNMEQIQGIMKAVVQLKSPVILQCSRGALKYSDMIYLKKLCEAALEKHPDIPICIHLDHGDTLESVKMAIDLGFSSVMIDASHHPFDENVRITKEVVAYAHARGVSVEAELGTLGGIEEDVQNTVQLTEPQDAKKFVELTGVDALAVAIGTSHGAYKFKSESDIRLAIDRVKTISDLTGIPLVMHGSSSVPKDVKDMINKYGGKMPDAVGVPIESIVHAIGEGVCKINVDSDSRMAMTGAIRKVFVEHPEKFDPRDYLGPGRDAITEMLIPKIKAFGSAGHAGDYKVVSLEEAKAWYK
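40 nM FBPA preincubated 10 min at RT with compound (up to 57.5 uM final), then substrate plus GAPDH/TPI/NAD/arsenate coupling and diaphorase/resazurin added. Fluorescence read after 20 min at RT, 525/598 nm.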
Numbers without * were called inactive; ? = inconclusive; . = no result shown. Unless noted, the call rests on the fitted dose curve; in most records, active means well fitted curve in the direction sought with a large enough effect; inconclusive means small, poorly fitted or top-dose-only effect, or another doubt; inactive means no such curve, though single readings can be large; an effect the other way counts as inactive or inconclusive. Unless noted, on the % scale 0 is the no-effect control and ±100 the full control effect; potency means the concentration at half of the fitted maximal effect.

SMILES	AmpC no deterg	Sm TGR inh	AmpC inh detg	RE007 growth inh	FBPA Giardia inh
Cc1ccc(C(=O)CCS(=O)(=O)c2ccc(Cl)cc2)cc1	-5%	0.35µM*	3%	-15%	4%
CCn1ccc(C(=O)Nc2sc3c(c2C(=O)OC)CCC3)n1	77%	?	-10%	-10%	.
N#C/C(=C\c1cccc(Cl)c1)C(=O)c1ccccc1	-32%	50µM*	0%	6%	?
COC(=O)/C=C\C(C#N)(C#N)N=Cc1ccc(OC)cc1	.	.	.	-19%	.
O=C(CN1C(=O)/C(=C/c2ccco2)SC1=S)Nc1ccc(C(=O)O)c(O)c1	-42%	14µM*	-6%	5%	.
Cc1cccc(C)c1NC(=O)CCCN1CC(C)OC(C)C1 (centres undefined)	-3%	3%	2%	5%	6%
Cc1ccc(C(O)(CCN2CCCCC2)c2ccccc2)cc1 (centres undefined)	-6%	11µM*	2%	.	-9%
Cc1csc2ncc(C(=O)N3CCCc4ccccc43)c(=O)n12	3.5µM*	5%	?	5%	0%
Cc1ccc(-c2ccc(CCC(=O)O)n2-c2cccc(C)c2C)cc1	.	22µM*	-11%	.	.
Nc1nc(SCC(=O)N2N=C3/C(=C/c4ccco4)CCCC3C2c2ccco2)n[nH]1 (centres undefined)	-24%	?	-3%	3%	-1%
Nc1nc(N2CCCCC2)nc(N(c2ccccc2)c2ccccc2)n1	0.63µM*	-12%	?	-2%	0%
Cc1ccccc1NC(=O)c1ccco1	-9%	-15%	-10%	-17%	-2%
CN(c1ccccc1)S(=O)(=O)c1cccc(NC(=O)COC(=O)C2CCCCC2)c1	3.5µM*	-31%	-2%	20%	-9%
O=C1NCC(COCc2ccco2)O1 (centres undefined)	-6%	45µM*	-13%	?	-2%
COc1ccc(N2C(=O)/C(=C/c3cccs3)NC2=S)cc1	-34%	-26%	2%	?	-9%
NC(N)=Nc1ccc2[nH]c3c(c2c1)C[C@@]1(O)[C@H]2Cc4ccc(O)c5c4[C@@]1(CCN2CC1CC1)[C@H]3O5	-5%	0.79µM*	0%	?	-11%
CSc1ccc(C(=O)C2CCCN(C(=O)CN3CCOC3=O)C2)cc1 (centres undefined)	0%	?	5%	23%	.
Cc1cc(C)n(Cc2ccc(Cl)cc2Cl)c(=O)c1S(=O)(=O)c1ccccc1	0.16µM*	10%	4%	4%	-30%
Cc1oc(-c2ccccc2F)nc1CS(=O)CC(=O)NCc1cccs1 (centres undefined)	-18%	-30%	?	-8%	6%
COc1ccc(C2CC(=O)c3cnc(NC(=O)c4ccco4)nc3C2)cc1 (centres undefined)	28%	-15%	1%	-2%	.
COC1=C/C(=C/c2c(N)n3c(nc2=O)sc2cc(S(C)(=O)=O)ccc23)C=CC1=O	-42%	-5%	4%	-10%	-20%
Cc1nc([N+](=O)[O-])c(C(=O)OCc2ccccc2Br)n1C	39%	-1%	4%	8%	7%
Cc1ccc2cn[nH]c2c1NC(=S)NC(=O)c1ccccc1	-27%	14µM*	-2%	-28%	-14%
COc1ccc(C2=NNC(c3cccnc3)=Nc3ccc(OC)cc32)cc1	50%	0%	-7%	4%	5%
Cc1ccccc1N1CC(=O)N(c2ccccc2C)CC1=O	-11%	-2%	0%	-2%	5%
SMILES	AmpC no deterg	Sm TGR inh	AmpC inh detg	RE007 growth inh	FBPA Giardia inh
CC1CCc2nn(CC(=O)N3CCCCCC3)cc2C1 (centres undefined)	0.56µM*	7%	-3%	8%	-1%
CC(=O)C1=C(c2ccccc2)NC(=O)NC1c1ccc(O)c(O)c1 (centres undefined)	-21%	16µM*	-1%	0%	-17%
Fc1ccc(-c2ncc3ccccn23)cc1	-4%	-14%	2%	7%	-10%
Cc1nc(N)c(S(=O)(=O)c2ccccc2)c(Nc2ccc(Br)cc2)n1	.	-2%	2%	.	.
CCOC(=O)C(NC(=O)c1ccccc1Cl)(Nc1sc2c(c1C(N)=O)CCC2)C(F)(F)F (centres undefined)	-27%	40µM*	?	7%	-20%
Cc1cc(=O)n2nc(-c3ccccc3)sc2n1	-16%	0%	-14%	?	0%
Cc1ccc(C)c(SCC(=O)Nc2ccc(C)c(S(=O)(=O)N3CCOCC3)c2)c1	-21%	45µM*	4%	11%	.
C=C(C=O)CC1CC(O)[C@]2(C)OC3CC4OC5C[C@]6(C)O[C@]7(C)CCC8OC9C[C@]%10(C)OC%11C(C)=CC(=O)OC%11CC%10OC9C[C@@H](C)C8OC7CC6O[C@]5(C)CC5OC5C4OC3CC2O1 (some centres undefined)	142%	11µM*	3%	819%	-3%
COc1ccc2c(c1)c1ncn(Cc3ccco3)c(=O)c1n2C	210%	40µM*	-10%	1%	-28%
O=C(NCCc1ccccc1Cl)C1CCN(c2nc3ccccc3nc2C(F)(F)F)CC1	.	3%	-3%	.	.
Cc1ccc2cc(CCl)c(Cl)nc2c1	-36%	25µM*	-3%	-6%	-10%
CC(=O)NCc1ccc(S(=O)(=O)NC(C)CCc2ccccc2)cc1 (centres undefined)	0%	5%	-4%	?	10%
O=C(CCCN1C(=O)/C(=C\c2cccs2)SC1=S)Nc1cccc(C(=O)O)c1	-16%	2%	0%	7%	17%
O=[N+]([O-])c1cc(-c2ncccn2)c([N+](=O)[O-])s1	-16%	0.32µM*	-10%	?	16µM*
Cc1ccc(-c2csc(NC(=O)C3=COCCO3)n2)cc1	1%	-11%	?	?	-1%
CC1Cc2ccccc2N1S(=O)(=O)c1cnc(Cl)c(Br)c1 (centres undefined)	-10%	7.9µM*	1%	5%	1%
Cc1ccc(S(=O)(=O)N2CC3CC(C2)c2cccc(=O)n2C3)cc1 (centres undefined)	-8%	3%	-2%	5%	1%
CC(=O)/C=C/c1ccc(C)o1	1%	7.1µM*	3%	2%	-4%
CCOC(=O)/C=C1\CN(C(C)c2ccccc2)S(=O)(=O)c2ccccc21 (centres undefined)	-5%	28µM*	-13%	-10%	4%
Cc1cc(C)cc(NC(=O)CCc2c(C)nc3nc(CNC(=O)c4cccc(F)c4)nn3c2C)c1	.	8%	8%	.	.
CC(=O)Nc1ccc(S(=O)(=O)NCCC(=O)NCCc2ccc(F)cc2)cc1	-14%	11%	?	13%	8%
